Reference: the supplement of paper PMC13380429

Test system: Vero E6 infected with SARS-CoV-2
Assay: inhibition of SARS-CoV-2 cytopathic effect; higher = more antiviral protection, active = above 15
Settings: 48 h

Measured: inhibition of SARS-CoV-2 cytopathic effect

c1ccc(C2CC2)c(OCC2=NCCN2)c1 [cirazoline]
inactive: 1 nM -0.75% | 8.33 nM 0.31% | 100 nM -8.08% | 833.33 nM 0.87% | 10000 nM -3.99%

C[C@]12C=CC(=O)C=C1CC[C@@H]1[C@@H]2C(=O)C[C@@]2(C)[C@H]1CC[C@]2(O)C(=O)CO [prednisone]
inactive: 1 nM -1.14% | 8.33 nM -0.26% | 100 nM -3.03% | 833.33 nM -1.05% | 10000 nM 1.02%

Cc1cc2c(N3CCCC3)nc(N3CCCC3)nc2n1C
inactive: 1 nM 1.39% | 8.33 nM 5.02% | 100 nM 4.75% | 833.33 nM 3.21% | 10000 nM 3.47%

CC(C)(O)c1ccn2c(-c3ccc(F)c(-c4ccc(F)cc4C#N)c3)cnc2c1F
inactive: 1 nM -0.56% | 8.33 nM 0.82% | 100 nM 0.5% | 833.33 nM -1.01% | 10000 nM -2.58%

CN(C)C(=O)Oc1cc(OC(=O)N(C)C)cc(C(O)CNC(C)(C)C)c1 (stereo not given) [bambuterol]
inactive: 1 nM -2.95% | 8.33 nM -0.79% | 100 nM -1.68% | 833.33 nM -1.56% | 10000 nM -1.86%

CN1CCN(CCCN2c3ccccc3Sc3ccc(C(F)(F)F)cc32)CC1 [trifluoperazine]
inactive: 1 nM -0.89% | 8.33 nM 1.64% | 100 nM -3.09% | 833.33 nM -4.01% | 10000 nM 14.5%

COc1cc2c(cc1O)CC[C@@H]1[C@@H]2CC[C@]2(C)[C@@H](O)CC[C@@H]12 [2-methoxyestradiol]
inactive: 1 nM -3.17% | 8.33 nM 0.66% | 100 nM -1.13% | 833.33 nM -1.83% | 10000 nM -4.59%

C[C@H](N[C@@H](CCc1ccccc1)C(=O)O)C(=O)N1Cc2ccccc2C[C@H]1C(=O)O [quinaprilat]
inactive: 1 nM -0.56% | 8.33 nM -0.93% | 100 nM -1.42% | 833.33 nM -0.25% | 10000 nM 0.11%

CC(C)c1nc(CN(C)C(=O)N[C@H](C(=O)N[C@@H](Cc2ccccc2)C[C@H](O)[C@H](Cc2ccccc2)NC(=O)OCc2cncs2)C(C)C)cs1 [Ritonavir]
inactive: 1 nM 0.39% | 8.33 nM 1.47% | 100 nM 0.46% | 833.33 nM 1.28% | 10000 nM -1.6%

C/C=C1\NC(=O)[C@H]2CSSCC/C=C/[C@H](CC(=O)N[C@H](C(C)C)C(=O)N2)OC(=O)[C@H](C(C)C)NC1=O [romidepsin]
inactive: 1 nM -1.04% | 8.33 nM 0.79% | 100 nM -0.75% | 833.33 nM -16.6% | 10000 nM -18%

NS(=O)(=O)c1cc2c(cc1Cl)NC(C1CC3C=CC1C3)NS2(=O)=O (stereo not given) [cyclothiazide]
inactive: 1 nM 2.43% | 8.33 nM 0.31% | 100 nM 3.55% | 833.33 nM -0.08% | 10000 nM -1.44%

COc1cc(C[C@H](C)[C@H](C)Cc2ccc3c(c2)OCO3)ccc1O [macelignan]
inactive: 1 nM 0.71% | 8.33 nM -0.62% | 100 nM 0.01% | 833.33 nM 2.57% | 10000 nM 1.91%

O=C(O)CCn1c2c(c3ccccc31)C[C@H](NS(=O)(=O)c1ccc(F)cc1)CC2 [ramatroban]
inactive: 1 nM -0.49% | 8.33 nM 0.09% | 100 nM 0.01% | 833.33 nM 0.06% | 10000 nM 2.02%

CC(C)(N)Cc1ccccc1 [phentermine]
inactive: 1 nM 2.16% | 8.33 nM 1.33% | 100 nM 2.37% | 833.33 nM 3.73% | 10000 nM 1.23%

CO/N=C(\C(=O)N[C@@H]1C(=O)N2C(C(=O)O)=C(CSc3nc(=O)c(O)nn3C)CS[C@H]12)c1csc(N)n1 [ceftriaxone]
inactive: 1 nM -1.95% | 8.33 nM -0.8% | 100 nM 1.41% | 833.33 nM 0.59% | 10000 nM 2.56%

COC(=O)c1ccc(N2CCN(C)CC2)c(NC(=O)c2cccc(OC)c2)c1
inactive: 1 nM 6.88% | 8.33 nM 6.06% | 100 nM -2.23% | 833.33 nM -3.85% | 10000 nM 1.03%

CCc1c(C(=O)NCCc2ccc(N3CCCCC3)cc2)[nH]c2ccc(Cl)cc12
inactive: 1 nM 1.1% | 8.33 nM 2.93% | 100 nM 4.96% | 833.33 nM 2.28% | 10000 nM -2.19%
